Source: PubChem BioAssay (National Center for Advancing Translational Sciences (NCATS))
FBPA coupling cs = inhibits coupling enzyme system, counter-screen for aldolase hits. coupling enzyme system counterscreen, AmpLite Red fluorescence. 0.67% of 290,000 active. activity change, negative = inhibition, % at 58.2 µM, hits read low; in the data active = activity change below about -30%
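Activity here indicates interference with the coupling reaction, not aldolase inhibition. Compounds at 57.5 uM final met coupling enzymes for 10 min at RT; substrate and AmpLite Red detection followed, with a 525/598 nm fluorescence read after 20 min.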
TrxR1 substrate = is turned over as a substrate by rat TrxR1; O89049; purified TrxR1 substrate turnover, NADPH consumption readout; Potency, µM (highest dose often 114 µM); 0.01% of 390,000 active; note: nearly all actives have a fitted effect of over 50% in size
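Rat TrxR1, dispensed at 90 nM, was prereduced with 400 uM NADPH (final) for 5 min at ~22 deg C, then incubated with compound 15 min before 400 uM selenite. A first-read NADPH fluorescence drop versus no-compound background flagged substrates.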
Gal4-VP16 FLuc = inhibits Gal4-VP16 luciferase reporter, ROR gamma counter-screen. Drosophila S2 Gal4-VP16 UAS-luciferase, luminescence, 20 h. Potency, µM (series often up to 53.6 µM), actives largely listed as inhibitors. 3.5% of 310,000 active. AID 2546;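 note: Gal4-VP16 expression switched on by copper sulfate through the metallothionein promoter; nearly all actives have a fitted effect of over 50% in size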
GALK inh = inhibitors of human galactokinase | P51570 | AID 1868 | Potency, µM (titrated, usually from 57.5 µM), usual class: inhibitors | Purified GALK, Kinase-Glo residual ATP luminescence | 0.007% of 270,000 active
Target sequence (P51570 whole entry, looked up): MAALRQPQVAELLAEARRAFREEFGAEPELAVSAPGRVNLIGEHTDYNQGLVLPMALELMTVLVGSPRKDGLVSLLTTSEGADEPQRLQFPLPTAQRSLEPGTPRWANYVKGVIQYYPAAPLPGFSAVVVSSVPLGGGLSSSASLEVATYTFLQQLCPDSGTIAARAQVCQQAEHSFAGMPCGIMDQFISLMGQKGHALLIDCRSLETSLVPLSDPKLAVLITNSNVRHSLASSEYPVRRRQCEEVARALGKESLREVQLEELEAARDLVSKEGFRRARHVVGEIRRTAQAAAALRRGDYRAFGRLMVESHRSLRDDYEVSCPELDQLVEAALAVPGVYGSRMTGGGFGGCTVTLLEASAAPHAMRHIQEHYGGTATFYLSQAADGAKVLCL
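ATP-depletion format; final 35 uM ATP, 100 uM D-galactose, 5 nM enzyme; pH 8.0 HEPES/Mg2+ buffer; 60 min RT; luminescence read 10 min after detection reagent.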
rTrxR1 inhibitor = inhibitors of rat thioredoxin reductase 1. 1% of 390,000 active. Potency, µM (highest dose often 114 µM), actives largely listed as inhibitors. recombinant rTrxR1, NADPH fluorescence consumption, selenite substrate; note: nearly all actives have a fitted effect of over 65% in size
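Rat TrxR1 (90 nM in the dispensed reagent) was pre-reduced with 400 uM NADPH for 5 min at room temperature, then incubated with compound for 15 min. After 400 uM selenite was added, NADPH fluorescence (Ex 340/Em 450 nm) was followed for 8 min.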
RORgamma inh = blocks mouse ROR gamma transcriptional activity | 5.4% of 310,000 active | Potency, µM (series often up to 53.6 µM), hits mostly inhibitors | AID 2551 | P51450 | Drosophila S2 Gal4-RORgamma UAS-luciferase reporter, 20 h; note: nearly all actives have a fitted effect of over 60% in size
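Read-out: Photinus luciferase luminescence; inhibitors lower reporter signal. Insect Schneider cells with Gal4-ROR gamma fusion under metallothionein promoter, UAS reporter; 700 uM final copper sulfate induction, 20 hr, ambient temperature.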
Large screens that a line does not name were inactive. Compounds with a hit are over-represented: about 5.9% of the library has one in this group of screens. Unless noted, calls come from the whole dose curve; as a rule, active = well fitted curve in the direction sought with a large enough effect; inconclusive = small, poorly fitted or top-dose-only effect, or another doubt; inactive = no such curve, though single readings can be large; an effect the other way counts as inactive or inconclusive.

Cc1ccc(NC(=S)N(C)N)cc1Cl	RORgamma inh inconclusive
O=c1c2ccccc2nc2n1CCCS2	none
C=C(Br)Cn1c(CC(C)C)nc2ccccc21	RORgamma inh 35.5µM
Cc1ccc2c(c1)c1c(n2CC(O)CN2CCC(C)CC2)CCCC1 (stereo not drawn)	none
Oc1ccc2ccccc2c1CNc1ccc(Br)cc1	Gal4-VP16 FLuc inconclusive, rTrxR1 inhibitor 28µM, RORgamma inh inconclusive
Cc1ccc2nc(/C=C/c3cccc(F)c3)ccc2c1	RORgamma inh 10µM
Cc1ccc2nc(Cl)c3nnnn3c2c1	rTrxR1 inhibitor 8.9µM
Cc1ccc(S(=O)(=O)N2CCN(c3nc(-c4cccnc4)nc4ccccc34)CC2)cc1	none (no result: FBPA coupling cs, Gal4-VP16 FLuc, GALK inh, RORgamma inh)
COc1cc(NC(C)=O)c2ncccc2c1[N+](=O)[O-]	FBPA coupling cs -66.3, Gal4-VP16 FLuc inconclusive, RORgamma inh 3.98µM
Cc1nc2ccccc2n1CCCOc1ccccc1	Gal4-VP16 FLuc inconclusive, RORgamma inh inconclusive
CCC(=Nc1ccc(N)cc1)C1=C(O)C(C(=O)OC)C(C)(C)CC1=O (stereo not drawn)	FBPA coupling cs -48.3, rTrxR1 inhibitor inconclusive
CC(C)N(C(=O)Cn1c(SCC(=O)Nc2nccs2)nc2ccccc21)C(C)C	none
CNC(=S)N/N=C/c1cn(CCOc2ccccc2OC)c2ccccc12	Gal4-VP16 FLuc 1µM, RORgamma inh 0.891µM
COCCNC(=S)NNC(=O)c1cc(C2CC2)nc2ccccc12	RORgamma inh 11.2µM
O=C(CC12CC3CC(CC(C3)C1)C2)N/N=C/c1ccc([N+](=O)[O-])o1	Gal4-VP16 FLuc inconclusive, rTrxR1 inhibitor 40µM, RORgamma inh 10µM
CCCCNC(=S)N(Cc1ccco1)Cc1cc2cc3c(cc2[nH]c1=O)OCCO3	RORgamma inh inconclusive
C[C@@H]1C[C@H]2[C@@H]3CCC4=CC(=O)C=C[C@]4(C)[C@@]3(Cl)[C@@H](O)C[C@]2(C)[C@@]1(OC(=O)c1ccco1)C(=O)CCl	none (no result: FBPA coupling cs, Gal4-VP16 FLuc, GALK inh, RORgamma inh)
Nc1nc(-c2cc(O)ccc2[N+](=O)[O-])cc(-c2ccccc2)c1[N+](=O)[O-]	Gal4-VP16 FLuc 13µM, RORgamma inh inconclusive
Cn1c(=O)[nH]c(=O)c2c1nc(Br)n2CCSc1nc2ccccc2o1	none
CC1CCCCN1C(=O)Cn1c(=O)oc2cc(S(=O)(=O)N3CCCC3)ccc21 (stereo not drawn)	RORgamma inh 2.5µM (no result: GALK inh)
